Screens deposited in PubChem BioAssay by National Center for Advancing Translational Sciences (NCATS).
Shown are actives, neighbours in structure and some others; about 6% of the full set was active somewhere.
D1 ag – agonists of human D1 dopamine receptor. P21728. HEK293 T-REx D1 cells, calcium flux, agonist mode. activation, % at 2 µM. hit rate 1% among 360,000; in the data active = activation above about 30%; note: 0% is about no effect
Target sequence (P21728 whole entry, looked up): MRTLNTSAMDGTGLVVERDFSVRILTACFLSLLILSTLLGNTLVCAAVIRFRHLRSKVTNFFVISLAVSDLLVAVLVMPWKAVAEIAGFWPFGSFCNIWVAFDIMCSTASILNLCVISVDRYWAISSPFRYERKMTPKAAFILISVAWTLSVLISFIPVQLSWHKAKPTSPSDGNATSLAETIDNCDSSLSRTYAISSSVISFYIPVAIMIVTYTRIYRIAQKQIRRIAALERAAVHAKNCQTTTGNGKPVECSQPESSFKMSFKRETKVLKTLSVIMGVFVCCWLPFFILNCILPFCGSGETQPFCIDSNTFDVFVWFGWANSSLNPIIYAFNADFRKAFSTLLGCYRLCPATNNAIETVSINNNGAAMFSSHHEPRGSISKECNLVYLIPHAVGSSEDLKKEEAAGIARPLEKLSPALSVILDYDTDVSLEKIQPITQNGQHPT
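Inducible HEK293 T-REx D1 cells, force-coupled to calcium signalling, were plated at 4000 cells/well with tetracycline and held overnight at 30 C. After no-wash calcium dye loading, compound-evoked calcium rise over 180 s flagged agonists.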
D1 antagonist – human D1 dopamine receptor antagonism. hit rate 3.2% among 360,000. P21728. HEK293 TREx D1 cells, calcium flux, dopamine EC80; stronger effect = lower value. activity change, negative = inhibition, % at 10 µM; in the data active = activity change below about -30%; note: % is set by controls: 0 for no effect and ±100 for the full control effect
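Antagonism measured as reduced calcium response to an EC80 dopamine addition following 180 s compound pre-read; cells were inducible HEK293 Trex D1 plated overnight at 30 C, read kinetically at 1 cycle/sec.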
D1 PAM – human D1 dopamine receptor positive modulation; P21728; HEK293 TREx D1 cells, calcium flux, dopamine EC20 potentiation; potentiation, % at 10 µM; hit rate 0.036% among 360,000; AID 504651; in the data active = potentiation above about 30%; note: 0% is about no effect
DRD3 antagonist – D3 dopamine receptor (human) antagonism; hit rate 2.5% among 360,000; max response, negative = inhibition, %; D3R cells, DiscoveRx beta-arrestin luminescence, antagonist mode; stronger effect = lower value; P35462; in the data active = max response below about -50%; inconclusive = no clear call, values can overlap the other calls; note: % is set by controls: 0 for no effect and ±100 for the full control effect
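Cells plated overnight at 1500 cells/well, then exposed to library compounds with dopamine controls for 90 minutes at 37 degrees C. DiscoveRx reagent added for 30–60 minutes at room temperature; luminescence read, quantitative HTS format.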
D3 ag – activates the human D3 dopamine receptor | D3R DiscoveRx beta-arrestin cells, luminescence, 90 min | max activation, % | hit rate 0.58% among 410,000; in the data active = max activation above about 30%; note: 0% is about no effect
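Agonist mode: compounds and dopamine controls were applied to plated cells for 90 min at 37 degrees C after an overnight attachment at 1500 cells/well. Luminescent read-out followed 30 - 60 minutes at room temperature with DiscoveRx detection reagent.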
* hit, by the source's call; ? = inconclusive; . = no result shown; ! = not confirmed by another sample.

SMILES | D1 ag | D1 antagonist | D1 PAM | DRD3 antagonist | D3 ag
Clc1ccc(CNCCCSc2ncccn2)cc1 | 3 | 2 | -4 | -78* | -20
Cc1ccc(NC(=O)Cn2c(-c3cncs3)nc3ccccc32)c(Br)c1 | 0 | 3 | 6 | . | 1
CCS/C(N)=N/N=C/c1cc(C)ccc1O | 0 | -7 | 25 | -53* | -6
O=C(CSc1ncc(CO)n1Cc1ccccc1)Nc1ccc(C(F)(F)F)cc1 | 8 | -22 | -2 | . | -9
C#Cc1nc(Nc2cccc(Cl)c2)nc(NC2CCCC2)n1 | 2 | -20 | 0 | . | .
Cc1c(C(=O)N2CCOCC2)sc(NC(=O)c2ccc3c(c2)OCO3)c1C#N | 1 | -34* | 1 | 15 | 1
Cc1ccc(NC(=O)C2CCN(S(=O)(=O)c3c(C)noc3C)CC2)c(C)c1 | 0 | -5 | -2 | . | -6
COc1ccccc1C(=O)NNC1=C(C(=O)C(F)(F)F)CCC1 | -1 | -9 | -1 | -57* | -34
COc1ccc(NC2=NCCCCC2)cc1 | 1 | 2 | 1 | 19 | -2
CC(C)C(=O)NC(c1ccccc1)c1cc([N+](=O)[O-])c2cccnc2c1O (configuration not stated) | 1 | -10 | -9 | -77* | -19
CN1CCN(C2=C(Cl)C(=O)c3ccccc3C2=O)CC1 | . | . | . | ? | -20
CCOC(=O)N1CCC(Nc2c(Nc3ccc(F)cc3)c(=O)c2=O)CC1 | 1 | 14 | -3 | -89* | -8
O=S(=O)(c1ccc(Br)cc1)c1nnn2c1nc(NCc1ccc3c(c1)OCO3)c1sccc12 | 3 | -16 | -1 | . | 7
COc1cccc(C2C(C(=O)Nc3ccccc3OC)=C(C)Nc3nc(-c4ccco4)nn32)c1 (configuration not stated) | 0 | -2 | -4 | . | 3
COc1ccc(S(=O)(=O)NCc2ccc3c(c2)OCO3)cc1C | 1 | -87* | -1 | -15 | -22
CCCCNCCOCCOc1ccc(C)cc1[N+](=O)[O-] | 1 | -11 | 0 | -53* | -5
O/C(=C\c1ccc2ccccc2n1)c1ccncc1 | 45* | 6 | -3 | -23 | 0
Cc1cc(=O)n2[nH]c(-c3ccco3)nc2n1 | 3 | 13 | -5 | -24 | -12
CC(C)C[C@H]1CN([C@@H](Cc2ccccc2)CN2CCC[C@@H]2CN2C(=O)C(=O)NC[C@@H]2Cc2ccccc2)C(=O)C(=O)N1CCc1ccccc1 | . | . | . | -65* | -15
COc1ccc(-c2noc(-c3ccc(NCc4ccccc4OC)c([N+](=O)[O-])c3)n2)cc1 | 8 | 1 | 1 | . | 6
COc1ccc(N2CCN(C(=O)Cn3nnc(-c4cccs4)n3)CC2)cc1 | -2 | 6 | 2 | -103* | 14
COc1ccc(CCNC(=O)c2ccc3nc(Cc4ccccc4)oc3c2)cc1OC | 13 | -20 | -3 | . | 6
O=C(NCCc1ccccn1)c1cccc(S(=O)(=O)N2CCc3ccccc32)c1 | 9 | -36* | -3 | -4 | -11
COc1ccc(NC(=O)C(OC(=O)CNC(=O)c2ccccc2)c2ccccc2)c(C)c1 (configuration not stated) | 2 | -48* | 4 | . | .
COC(=O)c1ccc(NC(=O)CC2C(=O)N(c3cccc(OC)c3)C(=O)N2Cc2cccs2)cc1 (configuration not stated) | 3 | -13 | -2 | . | 7
SMILES | D1 ag | D1 antagonist | D1 PAM | DRD3 antagonist | D3 ag
COc1ccc(Cl)cc1C(=O)NNC(=O)C1COc2ccccc2O1 (configuration not stated) | 1 | 0 | -5 | 12 | 0
CCOc1ccccc1NS(=O)(=O)c1ccc(-c2cnc(C3CC3)o2)cc1 | 18 | -38*! | -2 | -9 | -3
CC1=C/C(=N\OS(=O)(=O)c2ccccc2)C(C)=CC1=O | 8 | -27 | -5 | -73* | -1
CCCN1CCN(CCNC(=O)Nc2ccc(OC)c(OC)c2)CC1 | 0 | 8 | -1 | . | -1
CN1CCN(C2Cc3cc(F)ccc3Sc3ccc(Cl)cc32)CC1 (configuration not stated) | . | . | . | -120* | -22
CC(C(=O)N(C)C1CCS(=O)(=O)C1)N1C(=O)/C(=C/c2ccc(F)cc2)SC1=S (configuration not stated) | 12 | -42* | -5 | -10 | 0
COc1cccc(CC(=O)Nc2ccc3c(c2)c(=O)n(C)n3-c2ccc(C(C)(C)C)cc2)c1 | . | . | . | -58* | -8
CCN1CCN(C(=O)Cn2ncc3c4ccccc4n(Cc4c(C)cc(C)cc4C)c3c2=O)CC1 | 4 | 10 | -1 | . | -20
OCCC1CN(Cc2cc3c(cc2Cl)OCO3)CCN1C1CCCC1 (configuration not stated) | 2 | -5 | -6 | -53* | -14
COc1ccc2nc(SCC(=O)NC(C)C)[nH]c2c1 | 5 | 11 | 8 | 18 | 1
COc1ccc(OCC(=O)Nc2ccc(S(=O)(=O)N3CCN(C)CC3)cc2)cc1 | 8 | -39* | -6 | 8 | 5
O=C(Nc1ccc(Cl)cc1)C1CCN(S(=O)(=O)c2ccc(Br)s2)CC1 | 2 | -14 | -3 | . | 0
O=C(c1ccccc1)N1CCN(CC2CC=CCC2)CC1 (configuration not stated) | 4 | 6 | -9 | -60* | -4
CCOc1ccc(NC(=O)c2cc(S(=O)(=O)N3CCC(C)CC3)cn2C)cc1 | 0 | -22 | -4 | . | -5
Cc1cc(C2CC(=O)Nc3ccccc3S2)c(C)s1 (configuration not stated) | 7 | -9 | 4 | 7 | -4
O=C(CSCc1ccccc1F)NCc1ccc(F)cc1 | 2 | -35* | 0 | 0 | -7
CC(C)/C=C/CN1CCN(CCCc2ccccc2)C(CCO)C1 (configuration not stated) | 3 | 1 | -2 | -63* | -17
Cc1nn2c(N3CCCC3)c3c(nc2c1-c1ccccc1)CCC3 | 0 | 0 | -1 | 4 | 1
C/C(=N/NC(=O)c1cc(-c2ccc(Br)s2)[nH]n1)c1ccco1 | 0 | -46* | -10 | -17 | -21
CCCCC(=O)NC(c1ccccc1)c1ccc2cccnc2c1O (configuration not stated) | 20 | -7 | 0 | -12 | 3
O=C(CC1C(=O)OCCN1Cc1ccccc1)Nc1cccc(Cl)c1 (configuration not stated) | 5 | 13 | -5 | . | 3
CCc1c(C)c2ccc3c(c2oc1=O)CN(Cc1ccccc1)CO3 | 11 | -8 | -2 | . | -18
C=Cc1ccc(Cn2c(=O)cc(C)c3c(C)nn(C)c32)cc1 | 51* | -29 | 7 | . | 2
N#Cc1nc(Nc2cccc3ccccc23)nc(NC2CCCC2)n1 | 8 | -35* | -7 | . | .
COCC1CCCCN1C(=O)c1cc(COc2ccc3ncccc3c2)on1 (configuration not stated) | 12 | -27 | -1 | 11 | 15
Cc1ccc(NC(=O)CN2C(=O)CC(c3ccco3)Sc3ccccc32)cc1Cl (configuration not stated) | 3 | 4 | -5 | . | 1
O=C(NCCc1ccccc1)C1CCCN1C(=O)Nc1cccc(Cl)c1 (configuration not stated) | -1 | -23 | -6 | -73* | -4
